The source of these data is PubChem BioAssay (Tox21).

Assay [1] can be described thus: Human pregnane X receptor (PXR) small molecule agonists, qHTS cell viability counter screen (AID 1346977). Note: nearly all actives have a fitted effect of over 50% in size. Note: potency is the fitted concentration of half-maximal effect. In a few lines: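 PXR-Luc HepG2 cells in medium with 5% charcoal-stripped FBS were pre-incubated 5hr, then exposed to compounds for 24hr at 37C. Viability was read in the same wells by CellTiter-Fluor fluorescence, reagent added after 23hr with a 1hr incubation.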
(In qHTS, concentration-response curves come from the screen itself.)

Assay [2] can be described thus: Caspase-3/7 induction in HepG2 cells by small molecules, qHTS assay (AID 1346978). Note: nearly all actives have a fitted effect of over 15% in size. Note: potency is the fitted concentration of half-maximal effect. In a few lines:
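Wild-type HepG2 cells, 2,000/well, settled 5 hr at 37 C and 5% CO2, then compound-treated for 17 hr; caspase-3/7 activity read by luminescent Caspase-Glo 3/7 after 30 min at room temperature.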

The nature of assay [3]: Caspase-3/7 induction in CHO-K1 cells by small molecules, qHTS cell viability counter screen (AID 1346979). Note: nearly all actives have a fitted effect of over 35% in size. Note: potency is the fitted concentration of half-maximal effect. The gist of the method: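 Wild-type CHO-K1 cells were seeded at 1,500 per well, rested 5hr at 37 C, then exposed to compounds in DMSO. After 16hr, CellTiter-Fluor reagent was added and fluorescence read 1hr later as the viability measure.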
The nature of assay [4]: Caspase-3/7 induction in CHO-K1 cells by small molecules, qHTS assay (AID 1346980). Note: nearly all actives have a fitted effect of over 15% in size. Note: potency is the fitted concentration of half-maximal effect. The gist of the method: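 Wild-type CHO-K1 cells exposed to compounds for 17hr at 37 C, 5% CO2. Caspase-3/7 activity then measured by Caspase-Glo 3/7 luminescence after 30min at room temperature.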
Assay [5] is described as follows: Caspase-3/7 induction in HepG2 cells by small molecules, qHTS cell viability counter screen (AID 1346981). Note: nearly all actives have a fitted effect of over 30% in size. Note: potency is the fitted concentration of half-maximal effect. In a few lines: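 Treatment of HepG2 cells with DMSO-delivered compounds ran 16 hr at 37 C following a 5-hr pre-incubation of 2,000 cells/well. CellTiter-Fluor fluorescence, read after 1 hr, served as the viability measure in a qHTS format.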
The target of assay [6] is Nuclear receptor subfamily 1 group I member 2 (Homo sapiens) (UniProt O75469). The experiment in a line: Human pregnane X receptor (PXR) small molecule agonists, qHTS assay (AID 1346982). For activation: % is set by controls: 0 for no effect and ±100 for the full control effect. Note: nearly all actives have a fitted effect of over 35% in size. Note: potency is the fitted concentration of half-maximal effect. The gist of the method:
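Stable HepG2 line reporting PXR-mediated CYP3A4 expression via luciferase. Treatment: 24 hr with compounds in DMSO at 37 C. Detection: ONE-Glo luminescence.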

The target of assay [7] is Acetylcholinesterase (Homo sapiens) (UniProt P22303). The experiment in a line: Acetylcholinesterase (AChE) small molecule antagonists: colormetric cell-based qHTS assay (AID 1347395; calls by dose curve; note: nearly all actives have a fitted effect of over 30% in size; note: potency is the fitted concentration of half-maximal effect). In a few lines:
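SH-SY5Y cells, plated overnight at 37 C, were exposed to compounds for 30 min at 37 C and 5% CO2. Acetylthiocholine plus DTNB was then added, and thiocholine from endogenous AChE was quantified colorimetrically after 90 min at 37 C.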

For assay [8] the target is unchanged. The experiment in a line: Acetylcholinesterase (AChE) small molecule antagonists: enzyme-based qHTS assay (AID 1347397; calls by dose curve; note: nearly all actives have a fitted effect of over 55% in size; note: potency is the fitted concentration of half-maximal effect). Conditions: Potency: AChE enzyme activity inhibition. In a few lines:
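Colorimetric DTNB read-out of thiocholine released from acetylthiocholine by recombinant human AChE (50 mU/mL as dispensed). Compounds were preincubated 30 min at RT before substrate/DTNB addition, with a 10 min RT reaction.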

Assay [9] shares this target. The experiment in a line: Acetylcholinesterase (AChE) small molecule antagonists: fluorescence cell-based qHTS assay (AID 1347398; calls by dose curve; note: nearly all actives have a fitted effect of over 50% in size; note: potency is the fitted concentration of half-maximal effect). Conditions: Potency: AChE activity. In a few lines: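 SH-SY5Y, 2,000 cells/well, attached overnight; cmpd 30 min 37 C; acetylthiocholine/Thiolite Green cocktail 40 min RT; fluorescence Ex/Em 490/520 nm.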
The target is the same in assay [10]. The experiment in a line: Acetylcholinesterase (AChE) small molecule antagonists: enzyme-based qHTS assay with human liver microsomes (AID 1347399; calls by dose curve; note: % is set by controls: 0 for no effect and ±100 for the full control effect; nearly all actives have a fitted effect of over 60% in size). Conditions: Potency: qHTS inhibition. The gist of the method: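 Recombinant human AChE (50 mU/mL in the enzyme mix) and human liver microsomes (0.25 mg/mL final) were preincubated with compound and NADPH (0.25 mg/mL final) for 30 min at 37 C. Acetylthiocholine/DTNB was then added; thiocholine was read colorimetrically after 10 min at room temperature.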

In assay [11] the target is Cytochrome P450 2D6 (Homo sapiens) (UniProt P10635). The experiment in a line: Cytochrome P450 Family 2 Subfamily D Member 6 (CYP2D6) small molecule antagonists: luciferase reporter qHTS assay (AID 1671196). Note: nearly all actives have a fitted effect of over 50% in size. Note: potency is the fitted concentration of half-maximal effect. In a few lines:
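Chemicals tested for interference with CYP2D6 activity; proluciferin substrate, NADPH regeneration, 1 h at room temperature, luminescent detection.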

Assay [12] deals with Cytochrome P450 2C19 (Homo sapiens) (UniProt P33261). The assay can be described thus: Cytochrome P450 Family 2 Subfamily C Member 19 (CYP2C19) small molecule antagonists: luciferase reporter qHTS assay (AID 1671197). Note: nearly all actives have a fitted effect of over 65% in size. Note: potency is the fitted concentration of half-maximal effect. In a few lines: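 Relative luminescence units recorded 20 min after the detection reagent stopped a 1 h, 37C CYP2C19 reaction on proluciferin substrate, which was started by NADPH regeneration following 10 min room-temperature compound preincubation; ketoconazole positive control.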
Background: Reporter assays use an easily measured gene product as a stand-in for the process of interest.

Assay [13] deals with Cytochrome P450 2C9 (Homo sapiens) (UniProt P11712). The experiment in a line: Cytochrome P450 Family 2 Subfamily C Member 9 (CYP2C9) small molecule antagonists: luciferase reporter qHTS assay (AID 1671198). Note: nearly all actives have a fitted effect of over 50% in size. Note: potency is the fitted concentration of half-maximal effect. In a few lines:
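P450-Glo proluciferin substrate with CYP2C9 enzyme; 10 min RT preincubation, then NADPH regeneration 1 h at 37C; luciferin detection reagent 20 min RT, luminescence in relative luminescence units.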

Assay [14] concerns the target Cytochrome P450 1A2 (Homo sapiens) (UniProt P05177). The assay can be described thus: Cytochrome P450 Family 1 Subfamily A Member 2 (CYP1A2) small molecule antagonists: luciferase reporter qHTS assay (AID 1671199). Note: nearly all actives have a fitted effect of over 50% in size. Note: potency is the fitted concentration of half-maximal effect. The gist of the method: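 Read-out is luminescence from luciferin detection reagent (20 min) proportional to CYP1A2 activity; compounds in DMSO preincubated 10 min with enzyme and proluciferin substrate, then NADPH regeneration solution, 1 h, room temperature.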

Assay [15] has as its target Voltage-gated inwardly rectifying potassium channel KCNH2 (Homo sapiens) (UniProt Q12809). The assay can be described thus: Human Ether-a-go-go-Related Gene (hERG) channel small molecule antagonists: fluorescence cell-based qHTS assay (AID 1671200). Note: nearly all actives have a fitted effect of over 50% in size. Note: potency is the fitted concentration of half-maximal effect. The gist of the method:
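U2OS cells expressing the channel were plated at 1000 cells/well, incubated overnight at 37 C, then loaded with FluxOR II thallium-sensitive dye for 1 h at room temperature in the dark, with a further 10 min at room temperature before stimulation.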
A general note: Block of hERG is tested as a sign of cardiac risk.

Assay [16] deals with Nuclear receptor subfamily 1 group I member 2 (Rattus norvegicus) (UniProt Q9R1A7). The experiment in a line: Rat pregnane X receptor (rPXR) activation by small molecules, qHTS assay (AID 1346983). Note: % is set by controls: 0 for no effect and ±100 for the full control effect; nearly all actives have a fitted effect of over 20% in size. Conditions: rPXR luciferase reporter cells, One-Glo luminescence, 24 h; stronger effect = higher value. The gist of the method: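 Cell-based rPXR activation assay: rPXR cells, 2,000 per well, rested 5hr at 37 C, then exposed to compounds in DMSO for 24 hr at 37 C. Luciferase activity read by One-Glo luminescence after 30 min at room temperature.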

In assay [17] the target is Nuclear receptor subfamily 1 group I member 2 (Homo sapiens) (UniProt O75469). The assay can be described thus: CYP3A4 induction through human pregnane X receptor (PXR) by small molecules, qHTS assay (AID 1346984). Note: % is set by controls: 0 for no effect and ±100 for the full control effect; nearly all actives have a fitted effect of over 40% in size. The gist of the method:
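After 24 h at 37C with compound, DPX-2 cells (HepG2, co-transfected PXR response element and CYP3A4 promoter-luciferase) got 3uM final P450-Glo Luciferin-IPA for 3 h; One-Glo luminescence followed.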

For assay [18] the target is unchanged. The assay can be described thus: Human pregnane X receptor (PXR) activation by small molecules, qHTS assay (AID 1346985). Note: % is set by controls: 0 for no effect and ±100 for the full control effect; nearly all actives have a fitted effect of over 40% in size. In a few lines:
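DPX-2 cells (HepG2 co-transfected with a PXR response element and a CYP3A4-promoter luciferase construct) were seeded at 2,000 per well, rested 5 hr at 37C, then exposed to DMSO-dissolved compounds for 24 hr. Activation was read as luciferase luminescence.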

For assay [19], the target named is Cytochrome P450 3A4 (Homo sapiens) (UniProt P08684). The experiment in a line: Cytochrome P450 Family 3 Subfamily A Member 4 (CYP3A4) small molecule antagonists: luciferase reporter qHTS assay (AID 1671201). In a few lines: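 P450-Glo CYP3A4 system with proluciferin substrate; compounds preincubated 10 min RT with enzyme-substrate mix, then NADPH regeneration added for 1 h RT. Detection reagent 20 min, luminescence read as relative luminescence units.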

Several values for one entry are separate records, joined by “and”; a condition that tells them apart may be missing. Equal values may be shown once. Results filed as inconclusive are left out. More than one record can exist for a structure, and the calls need not agree. Activity calls are given as the source filed them. Unless noted, calls come from the whole dose curve; as a rule, active = well fitted curve in the direction sought with a large enough effect in the repeat runs; inconclusive = weak or mixed curves; inactive = no such curve, though single readings can be large; an effect the other way counts as inactive or inconclusive.

Chain of Acetylcholinesterase (Homo sapiens) (P22303 whole entry, looked up): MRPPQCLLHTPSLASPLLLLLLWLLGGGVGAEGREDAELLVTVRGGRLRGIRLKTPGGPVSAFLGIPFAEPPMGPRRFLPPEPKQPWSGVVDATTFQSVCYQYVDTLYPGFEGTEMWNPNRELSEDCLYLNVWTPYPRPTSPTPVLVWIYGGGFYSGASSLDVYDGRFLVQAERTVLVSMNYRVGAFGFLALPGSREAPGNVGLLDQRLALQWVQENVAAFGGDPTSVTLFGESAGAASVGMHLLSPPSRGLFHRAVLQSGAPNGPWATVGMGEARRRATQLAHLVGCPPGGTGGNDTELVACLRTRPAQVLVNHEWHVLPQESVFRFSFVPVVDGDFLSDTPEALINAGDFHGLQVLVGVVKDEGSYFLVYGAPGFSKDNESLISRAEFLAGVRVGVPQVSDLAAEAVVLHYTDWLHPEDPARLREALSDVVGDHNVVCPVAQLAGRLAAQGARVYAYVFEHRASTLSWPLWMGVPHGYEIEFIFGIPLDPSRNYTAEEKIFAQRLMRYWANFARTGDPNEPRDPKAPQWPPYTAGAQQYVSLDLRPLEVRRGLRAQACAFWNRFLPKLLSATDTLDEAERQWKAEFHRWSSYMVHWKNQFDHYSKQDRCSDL
Chain of Nuclear receptor subfamily 1 group I member 2 (Homo sapiens) (O75469 whole entry, looked up): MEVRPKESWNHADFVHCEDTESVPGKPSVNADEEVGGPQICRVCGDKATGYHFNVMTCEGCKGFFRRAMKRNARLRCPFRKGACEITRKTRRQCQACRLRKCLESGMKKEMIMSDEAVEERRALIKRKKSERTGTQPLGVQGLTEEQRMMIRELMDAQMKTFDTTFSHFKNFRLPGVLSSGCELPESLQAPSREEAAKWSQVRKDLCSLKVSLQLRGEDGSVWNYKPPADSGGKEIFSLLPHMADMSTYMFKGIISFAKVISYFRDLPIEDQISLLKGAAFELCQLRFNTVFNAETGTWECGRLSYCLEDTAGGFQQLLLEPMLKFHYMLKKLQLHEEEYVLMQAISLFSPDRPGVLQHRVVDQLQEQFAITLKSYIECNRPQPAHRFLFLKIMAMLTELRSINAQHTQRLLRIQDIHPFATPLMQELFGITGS
Chain of Cytochrome P450 2C19 (Homo sapiens) (P33261 whole entry, looked up): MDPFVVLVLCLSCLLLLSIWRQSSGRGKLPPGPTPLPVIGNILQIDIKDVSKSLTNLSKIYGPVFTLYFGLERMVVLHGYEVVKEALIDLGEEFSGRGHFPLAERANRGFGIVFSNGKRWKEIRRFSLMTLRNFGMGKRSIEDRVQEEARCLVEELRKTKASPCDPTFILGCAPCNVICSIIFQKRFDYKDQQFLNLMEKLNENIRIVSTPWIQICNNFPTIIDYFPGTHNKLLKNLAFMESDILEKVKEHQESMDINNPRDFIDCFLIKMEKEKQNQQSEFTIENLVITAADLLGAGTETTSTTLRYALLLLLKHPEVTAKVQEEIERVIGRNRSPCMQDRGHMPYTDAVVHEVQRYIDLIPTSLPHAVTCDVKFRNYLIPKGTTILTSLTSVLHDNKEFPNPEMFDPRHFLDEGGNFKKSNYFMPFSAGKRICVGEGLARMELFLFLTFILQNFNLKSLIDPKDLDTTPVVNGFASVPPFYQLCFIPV
Chain of Cytochrome P450 2C9 (Homo sapiens) (P11712 whole entry, looked up): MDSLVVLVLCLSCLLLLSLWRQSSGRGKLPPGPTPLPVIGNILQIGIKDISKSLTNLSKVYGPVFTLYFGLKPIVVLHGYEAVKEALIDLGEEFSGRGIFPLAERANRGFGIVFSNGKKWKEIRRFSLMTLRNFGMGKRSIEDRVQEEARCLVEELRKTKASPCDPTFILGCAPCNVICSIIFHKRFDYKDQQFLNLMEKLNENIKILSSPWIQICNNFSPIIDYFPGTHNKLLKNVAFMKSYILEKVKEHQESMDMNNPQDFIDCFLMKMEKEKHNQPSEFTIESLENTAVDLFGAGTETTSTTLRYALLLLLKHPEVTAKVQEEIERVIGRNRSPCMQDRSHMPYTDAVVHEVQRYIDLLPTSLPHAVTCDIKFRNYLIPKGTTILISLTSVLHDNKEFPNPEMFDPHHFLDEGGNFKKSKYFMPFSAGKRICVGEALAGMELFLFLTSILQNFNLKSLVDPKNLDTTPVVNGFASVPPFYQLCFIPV
Chain of Cytochrome P450 2D6 (Homo sapiens) (P10635 whole entry, looked up): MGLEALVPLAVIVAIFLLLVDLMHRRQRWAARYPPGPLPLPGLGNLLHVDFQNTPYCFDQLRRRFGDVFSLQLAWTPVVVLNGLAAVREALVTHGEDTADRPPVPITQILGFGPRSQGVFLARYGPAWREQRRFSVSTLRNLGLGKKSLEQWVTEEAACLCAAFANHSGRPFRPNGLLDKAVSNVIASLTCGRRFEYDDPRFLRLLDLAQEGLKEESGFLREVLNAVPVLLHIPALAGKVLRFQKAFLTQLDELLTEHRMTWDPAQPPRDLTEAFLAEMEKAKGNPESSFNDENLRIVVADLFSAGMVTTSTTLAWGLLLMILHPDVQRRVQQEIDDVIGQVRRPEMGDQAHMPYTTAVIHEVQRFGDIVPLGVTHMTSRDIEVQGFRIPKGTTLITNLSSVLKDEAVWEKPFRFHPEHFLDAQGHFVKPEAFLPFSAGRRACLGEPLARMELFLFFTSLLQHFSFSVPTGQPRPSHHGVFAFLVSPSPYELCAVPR
Chain of Cytochrome P450 1A2 (Homo sapiens) (P05177 whole entry, looked up): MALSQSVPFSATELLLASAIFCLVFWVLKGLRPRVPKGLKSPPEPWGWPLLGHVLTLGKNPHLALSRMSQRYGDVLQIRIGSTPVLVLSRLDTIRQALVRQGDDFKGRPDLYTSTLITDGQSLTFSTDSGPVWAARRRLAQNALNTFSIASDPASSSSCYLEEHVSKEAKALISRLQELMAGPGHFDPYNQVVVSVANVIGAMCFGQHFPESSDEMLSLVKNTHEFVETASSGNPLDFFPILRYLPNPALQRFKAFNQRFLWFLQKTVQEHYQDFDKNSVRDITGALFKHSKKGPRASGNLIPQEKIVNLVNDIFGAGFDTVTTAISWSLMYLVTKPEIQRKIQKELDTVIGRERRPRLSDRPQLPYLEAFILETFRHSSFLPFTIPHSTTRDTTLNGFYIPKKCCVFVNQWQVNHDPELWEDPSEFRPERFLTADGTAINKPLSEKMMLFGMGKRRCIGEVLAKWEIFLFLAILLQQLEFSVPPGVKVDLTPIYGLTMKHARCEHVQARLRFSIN
Chain of Voltage-gated inwardly rectifying potassium channel KCNH2 (Homo sapiens) (Q12809 whole entry, looked up): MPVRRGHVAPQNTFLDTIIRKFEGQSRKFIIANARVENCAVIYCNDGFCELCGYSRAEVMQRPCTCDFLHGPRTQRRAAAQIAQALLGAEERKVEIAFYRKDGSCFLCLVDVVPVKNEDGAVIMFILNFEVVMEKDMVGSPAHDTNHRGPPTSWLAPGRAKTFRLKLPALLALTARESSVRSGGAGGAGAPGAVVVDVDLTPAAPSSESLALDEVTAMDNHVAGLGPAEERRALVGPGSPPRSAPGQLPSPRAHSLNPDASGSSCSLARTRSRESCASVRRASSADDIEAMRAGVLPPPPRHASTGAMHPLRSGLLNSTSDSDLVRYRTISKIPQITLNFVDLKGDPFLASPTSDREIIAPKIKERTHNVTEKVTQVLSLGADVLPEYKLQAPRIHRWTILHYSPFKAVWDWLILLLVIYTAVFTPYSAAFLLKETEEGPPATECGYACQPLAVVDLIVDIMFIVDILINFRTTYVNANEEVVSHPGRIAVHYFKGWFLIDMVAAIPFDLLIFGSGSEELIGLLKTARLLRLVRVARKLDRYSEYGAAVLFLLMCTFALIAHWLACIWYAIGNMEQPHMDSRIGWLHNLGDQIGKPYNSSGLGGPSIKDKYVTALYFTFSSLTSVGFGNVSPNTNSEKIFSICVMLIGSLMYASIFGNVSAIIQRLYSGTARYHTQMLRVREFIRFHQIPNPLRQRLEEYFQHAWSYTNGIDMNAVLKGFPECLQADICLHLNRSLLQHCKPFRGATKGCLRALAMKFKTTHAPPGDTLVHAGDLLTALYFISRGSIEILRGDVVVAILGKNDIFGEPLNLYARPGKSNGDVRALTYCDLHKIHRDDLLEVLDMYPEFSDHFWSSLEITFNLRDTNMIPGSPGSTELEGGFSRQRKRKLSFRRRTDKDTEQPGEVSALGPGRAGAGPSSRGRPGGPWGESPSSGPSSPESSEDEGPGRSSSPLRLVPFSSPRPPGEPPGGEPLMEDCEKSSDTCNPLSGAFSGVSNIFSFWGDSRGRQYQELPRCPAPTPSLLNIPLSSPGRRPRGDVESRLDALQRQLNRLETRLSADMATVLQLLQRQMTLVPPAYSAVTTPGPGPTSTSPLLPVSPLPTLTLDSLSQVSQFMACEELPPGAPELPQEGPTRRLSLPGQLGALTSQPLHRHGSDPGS
Chain of Cytochrome P450 3A4 (Homo sapiens) (P08684 whole entry, looked up): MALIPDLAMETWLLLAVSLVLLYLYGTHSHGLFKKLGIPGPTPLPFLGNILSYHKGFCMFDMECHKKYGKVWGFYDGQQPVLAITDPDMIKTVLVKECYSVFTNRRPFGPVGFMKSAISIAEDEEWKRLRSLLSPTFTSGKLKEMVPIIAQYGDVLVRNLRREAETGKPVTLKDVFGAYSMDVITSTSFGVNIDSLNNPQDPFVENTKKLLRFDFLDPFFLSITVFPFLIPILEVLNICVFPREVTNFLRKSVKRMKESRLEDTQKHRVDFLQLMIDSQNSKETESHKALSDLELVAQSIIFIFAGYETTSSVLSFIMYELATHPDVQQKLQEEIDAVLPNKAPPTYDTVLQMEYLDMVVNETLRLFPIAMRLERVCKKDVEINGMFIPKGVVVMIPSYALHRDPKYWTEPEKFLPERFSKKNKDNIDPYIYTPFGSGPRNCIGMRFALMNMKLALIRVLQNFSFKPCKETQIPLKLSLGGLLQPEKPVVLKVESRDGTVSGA

With `C=CC(=O)OCC(CC)(COC(=O)C=C)COC(=O)C=C`, the Potency was 31.6 µM (active) and 30.6 µM (active) in assay [1]; 25 µM (active) and 24.3 µM (active) in assay [2]; 4.99 µM (active) and 4.86 µM (active) in [3]; 4.86 µM (active) in assay [4]; 35.3 µM (active) and 24.3 µM (active) in assay [5]; 65 µM (active) and 63.3 µM (active) in [11]. Further, the Potency is 16.3 µM (active) and 15.9 µM (active) in assay [12]; 13 µM (active) and 28.3 µM (active) in assay [13]; 39.9 µM (active) in [14]. Besides, the Potency result in assay [6], in assay [7], in assay [8], in [9], in [10] and in assay [15] was “inactive” throughout.

`COP(=S)(OC)Oc1ccc(S(=O)(=O)N(C)C)cc1`: the Potency entry in [1], in assay [2], in assay [3], in assay [4], in assay [5] and in [17] was “inactive” throughout. Moreover, the Potency entry in assay [8], in [10] and in [15] was “inactive” in each case. Moreover, the Potency in assay [6] is 34.4 µM (active) and inactive; in assay [7] it was 39.9 µM (active); in assay [11] it was 35.6 µM (active); in [12], 79.6 nM (active) and 55 nM (active); in assay [13] it was 356 nM (active) and 490 nM (active); in assay [14] it was 31.7 µM (active) and inactive. The Potency in assay [19] was 7.96 µM (active) and 6.92 µM (active). Moreover, the max activation in [16] was -2.31% (inactive). Moreover, in [18], the result was inactive.

Consider `C=C(C)C#N`, for which the Potency entry in assay [1], in [2], in assay [3], in assay [4], in [5] and in assay [6] was “inactive” in each case. Further, the Potency result in assay [7], in [8], in assay [9], in [10], in assay [11] and in assay [12] was “inactive” each time. Also, the Potency result in assay [13], in [14] and in assay [15] was “inactive” throughout.

In the case of `CCOS(=O)(=O)OCC`, the Potency entry in assay [1], in [2], in [3], in assay [4], in [5] and in [6] was “inactive” each time. Further, the Potency entry in [8], in [9], in assay [10], in assay [11] and in assay [15] was “inactive” each time. The Potency in assay [7] was 5.03 µM (active) and inactive; in [12], 79.8 µM (active) and inactive; in assay [13], 71.1 µM (active) and inactive; in assay [14], 35.6 µM (active) and inactive.

As to `CCOP(=O)(O)OCC` (tested in a mixture with another compound), the Potency result in assay [1] is “inactive and 24.1 µM (active)”; in [3], “inactive and 24.1 µM (active)”; in assay [5] it was “inactive and 68 µM (active)”; in [6] it was “inactive and 4.29 µM (active)”; in [8] it was “inactive and 31.4 µM (active)”; in [9] it was “inactive and 39.6 µM (active)”. Also, the Potency in assay [11] was 40.3 µM (active) and 886 nM (active); in assay [12], 79 µM (active); in [13] it was “inactive and 55.9 µM (active)”; in assay [14], 79 µM (active); in assay [15], “inactive and 6.12 µM (active)”. The Potency entry in assay [2], in [4], in assay [7] and in assay [10] was “inactive” throughout.

On to `COP(=S)(OC)Oc1ccc(Sc2ccc(OP(=S)(OC)OC)cc2)cc1`, for which the Potency result in [1], in assay [2], in [3], in [4], in assay [5] and in assay [17] was “inactive” throughout. For the same compound, the Potency result in assay [7], in assay [8], in [9], in assay [10], in assay [14] and in [15] was “inactive” each time. The Potency is 24.3 µM (active) and inactive in [6]; 63.3 µM (active) and inactive in assay [11]; 3.17 µM (active) and 4.9 µM (active) in [12]; 5.64 µM (active) and 11 µM (active) in assay [13]. Moreover, the max activation in assay [16] is 1.76% (inactive). Besides, the result in assay [18] was inactive.
